In publication PMC7819943, “Rice protein-binding microarrays: a tool to detect cis-acting elements near promoter regions in rice”:
Over roughly 68,000 sequences, “fluorescence intensity (a.u.)” has its median near 9,100; the highest 2% begin near 16,000. Many of the other results were omitted from the sample, so the highest values are more common in it than they were.

Target: OsWRKY34 (Oryza sativa, UniProt Q0JBA9 1-250)
Assay: protein-binding microarray (RPBM); PBS, 2% BSA, 51.3 ng/ul salmon testes DNA, 50 uM zinc acetate, 200 nM TF, 25 C, 1 h; high values mean tight binding
Settings: protein: recombinant; tags: N-terminal polyhistidine and DsRed monomer fusion (pET32a); label: CyDye5-dUTP incorporated in the synthesized complementary strand; 3' TTTTT single-stranded linker to array surface; dsDNA, one strand shown
Method in brief: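 Transcription factors were each fused at the N-terminus to a polyhistidine tag plus DsRed and expressed in E. coli BL21-CodonPlus before Ni–NTA purification. Binding to a double-stranded custom Agilent array was carried out with 200 nM protein at 25 °C for 1 h in PBS, 2% BSA, salmon testes DNA and 50 µM zinc acetate. The binding signal is per-feature fluorescence intensity, in arbitrary units, on an Axon 4000B scanner.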

Sequence of OsWRKY34 (Q0JBA9 entry or part of it): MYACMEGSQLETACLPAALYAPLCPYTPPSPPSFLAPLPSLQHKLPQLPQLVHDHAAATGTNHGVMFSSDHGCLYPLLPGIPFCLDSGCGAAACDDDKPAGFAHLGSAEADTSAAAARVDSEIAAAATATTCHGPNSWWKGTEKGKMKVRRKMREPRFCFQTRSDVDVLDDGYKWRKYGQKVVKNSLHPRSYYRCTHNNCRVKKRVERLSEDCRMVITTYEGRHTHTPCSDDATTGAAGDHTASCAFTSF

Sequence	binding signal
CATGGTGACATGTTGTGGGGCTGTGTCTTGTGGGTACAGTCGGAGTCACCTAGTGCAG	8650 fluorescence intensity (a.u.)
GAAAGATTTTCACCGTTTGGGTAGGTTGGGGATGGGATGACGGAGTCACCTAGTGCAG	11400 fluorescence intensity (a.u.)
CTACCCTATGCTATGAGACCGCTCTTATTCCGGGGTTTAACGGAGTCACCTAGTGCAG	9760 fluorescence intensity (a.u.)
GCCGCCGCCGCCGCCCGCGCCGATCCCCATCCATCCCGCACGGAGTCACCTAGTGCAG	8970 fluorescence intensity (a.u.)
GCCTACTTAAATTACATTTCCGCACCCACACCACACACACCGGAGTCACCTAGTGCAG	11400 fluorescence intensity (a.u.)
GGTGGTGTTGTTGGTGGTGCAGTTCTTGGAGTCACATGGTCGGAGTCACCTAGTGCAG	10300 fluorescence intensity (a.u.)
TTGGTTTGTATTGCGTTGTTTTGCACTTTTGTTTGTTGTGCGGAGTCACCTAGTGCAG	8300 fluorescence intensity (a.u.)
ACATTTTGACTTTTGCCAAAGTCAAACTGCTTTAAGTTTGCGGAGTCACCTAGTGCAG	11900 fluorescence intensity (a.u.)
CGTGGGGTTTTCTTGTTTCGGAGGTAGGGAGAGGTTTCGTCGGAGTCACCTAGTGCAG	11900 fluorescence intensity (a.u.)
GCCGGCTAAACTGGCTTATTGTACTTGCTCTTACTTGACTCGGAGTCACCTAGTGCAG	9430 fluorescence intensity (a.u.)
ACCGTGTCGAGCTATGTCTCCTCATCCTCGCTATGTTTCACGGAGTCACCTAGTGCAG	14800 fluorescence intensity (a.u.)
AACGGTCAAACATGTGCTAAAAAGTCAACGGTGTCAAATACGGAGTCACCTAGTGCAG	18600 fluorescence intensity (a.u.)
TTCTCCTATCTTCAACATTTGCTTTGTTACGTTTTTGACTCGGAGTCACCTAGTGCAG	9560 fluorescence intensity (a.u.)
CCAAAAACACTCACTCGGCCCACATCACGCCACCACCCCGCGGAGTCACCTAGTGCAG	9750 fluorescence intensity (a.u.)
AGAGGGGAGGGAGGAGGATTATGGTTTTTTTTCTCTAAAACGGAGTCACCTAGTGCAG	16700 fluorescence intensity (a.u.)
CTGATCGAATACTCTAGCATTGCGATCTTTCCAAATTTGCCGGAGTCACCTAGTGCAG	8510 fluorescence intensity (a.u.)
GTCAAACATGTGCTAAAAAGTCAACGGTGTCAAACATTTCCGGAGTCACCTAGTGCAG	17400 fluorescence intensity (a.u.)
AAAAAGTCAACGGCGTCATATATTAAAATATGGAGAGAGTCGGAGTCACCTAGTGCAG	8150 fluorescence intensity (a.u.)
GTCTTCCCCTAGCGCCGCCGCCTCCACCTCCGCCGCCGTCCGGAGTCACCTAGTGCAG	8700 fluorescence intensity (a.u.)
GCCTATCCTGCCCTCTCTACTACCACCCTTATCGATCTCTCGGAGTCACCTAGTGCAG	8340 fluorescence intensity (a.u.)
TTTAGTACGTGTTTGACCATTCGTCTTATTAAAAAAATTTCGGAGTCACCTAGTGCAG	9130 fluorescence intensity (a.u.)
ATTCCTATATTTTTCCTATGTTTTGTAATCCTCTGTTTTACGGAGTCACCTAGTGCAG	12600 fluorescence intensity (a.u.)

Sequence	binding signal
CCATCGTTTCTCCCCGACGCCCTCGCCATCCTCCTCGCCACGGAGTCACCTAGTGCAG	10500 fluorescence intensity (a.u.)
TGCCAAGGACTGCATCTTCATCATTGCCTGGGTGTCCACCCGGAGTCACCTAGTGCAG	8700 fluorescence intensity (a.u.)
CTACACTCCTAATCTCTCTCTCTTTCTCGAGTGGAATCCACGGAGTCACCTAGTGCAG	8970 fluorescence intensity (a.u.)
AATCATCACATCATCACCGTCATCTTCTCTAGCATAGCAACGGAGTCACCTAGTGCAG	8050 fluorescence intensity (a.u.)
CAGTGTATATTTCAGTGTATATTTGGTAGATTTGGTAGTACGGAGTCACCTAGTGCAG	8310 fluorescence intensity (a.u.)
CGGCTAGGGACGGGGACGACGCCGGAGTGGGTGGGGAAGGCGGAGTCACCTAGTGCAG	8680 fluorescence intensity (a.u.)
TTCTTTGTTGGATTGATGATCGCTTTTGTGTGGGAGAGGTCGGAGTCACCTAGTGCAG	9380 fluorescence intensity (a.u.)
AAGAGGGTGGGTTGTTGGGGAGAGGGGAGGGAGGAGGATTCGGAGTCACCTAGTGCAG	20100 fluorescence intensity (a.u.)
TTATAACATGTCATTAATAAAGGGCATTATGCAACTAATACGGAGTCACCTAGTGCAG	64200 fluorescence intensity (a.u.)
AATTCGGGGTTTGGGGCCGCGGAGGGGTGCTTACGTGAGTCGGAGTCACCTAGTGCAG	15100 fluorescence intensity (a.u.)
CAATGGAGGGGTGTTTTTTTTTCTATTTTTCTAAATAATTCGGAGTCACCTAGTGCAG	14800 fluorescence intensity (a.u.)
GTTTTTAATTTCGATAATATTTGATTCTGTTTTCGTGTCCCGGAGTCACCTAGTGCAG	8930 fluorescence intensity (a.u.)
TAATATATGATCATACTTGTTTTATATACATTGTGTCTTGCGGAGTCACCTAGTGCAG	9830 fluorescence intensity (a.u.)
CGAGGGTTTGGGAGTCGGGGAATTCGGGGTTTGGGGCCGCCGGAGTCACCTAGTGCAG	26700 fluorescence intensity (a.u.)
AATTCCGGCCCAATAGTCACTTGTGTTGGCCACTTCGCCTCGGAGTCACCTAGTGCAG	9010 fluorescence intensity (a.u.)
CGCGAGACAATCTAGCCGTTCTTCATTTTTTTCGCTTTCCCGGAGTCACCTAGTGCAG	9240 fluorescence intensity (a.u.)
GTTTGTCCCTTTTGACATATGAACTCTTCTCCATGATTTCCGGAGTCACCTAGTGCAG	8060 fluorescence intensity (a.u.)
CCGCCTCCTTTGACCCTACCAAAATTTACCGTTGACCATGCGGAGTCACCTAGTGCAG	20000 fluorescence intensity (a.u.)
GGTTGGTGACGCGTTGTTGTTTGTTCCTCAAATTTGTTCTCGGAGTCACCTAGTGCAG	16500 fluorescence intensity (a.u.)
GGGAAATTGGGTAATTAATTAATTATGTGAAAGGGGTGGGCGGAGTCACCTAGTGCAG	12800 fluorescence intensity (a.u.)
CTCCGTCCCATAATATAAGGGATTTTGACTTTTTACTTGCCGGAGTCACCTAGTGCAG	11200 fluorescence intensity (a.u.)
